The values that follow come from PubChem BioAssay (Tox21).

Results filed as inconclusive are left out. A number with no mark means an inactive call. Calls of active or inactive are those of the source. Unless noted, the call rests on the fitted dose curve; in most records, active means well fitted curve in the direction sought with a large enough effect in the repeat runs; inconclusive means weak or mixed curves; inactive means no such curve, though single readings can be large; an effect the other way counts as inactive or inconclusive.

A short description of assay [1]: qHTS assay to identify small molecule agonists of the vitamin D receptor (VDR) signaling pathway - cell viability counter screen (AID 743224). Further: series mostly up to about 63 µM; on the % scale 0 is the no-effect control and ±100 the full control effect; nearly all actives have a fitted effect of over 50% in size. An outline of the steps: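 CellTiter-Glo viability readout on VDR-bla cells, measured after 16 h of compound treatment at 37C in the same wells.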
(qHTS replaces the single test concentration by a dilution series.)

The nature of assay [2]: qHTS assay to identify small molecule agonists of the NFkB signaling pathway (AID 1159509; active means well fitted curve in the direction sought with a large enough effect in the signal ratio in the repeat runs, not every such curve was filed as active; the % refers to the signal ratio; further: series mostly up to about 61 µM; on the % scale 0 is the no-effect control and ±100 the full control effect). The procedure, abridged: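 Pathway activation was measured in ME-180 cells stably expressing beta-lactamase under NF-kB response element control. Substrate cleavage was read as the 460/530 nm emission shift after 5 hr compound incubation.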
Assay [3] is described as follows: qHTS assay to identify small molecule agonists of the NFkB signaling pathway - cell viability counter screen (AID 1159515; calls by dose curve; further: series mostly up to about 61 µM; on the % scale 0 is the no-effect control and ±100 the full control effect; nearly all actives have a fitted effect of over 55% in size). The procedure, abridged: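 Tox21 library compounds were tested for cytotoxicity against NFkB-bla ME-180 cells during a 5 hr exposure at 37 C. CellTiter-Glo luminescence served as the viability read-out.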
Assay [4] can be described thus: qHTS assay to identify small molecule agonists of the endoplasmic reticulum stress response signaling pathway (AID 1159516; active means well fitted activation curve with a large enough effect in the signal ratio in the repeat runs, not every such curve was filed as active; the % refers to the signal ratio; further: on the % scale 0 is the no-effect control and ±100 the full control effect). The procedure, abridged:
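Fluorescence at 460 and 530 nm (405 nm excitation) reports beta-lactamase from an ER stress response element in HeLa cells treated 5 hr at 37 C.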

A short description of assay [5]: qHTS assay to identify small molecule agonists of the endoplasmic reticulum stress response signaling pathway - cell viability counter screen (AID 1159517; calls by dose curve; further: series mostly up to about 61 µM; on the % scale 0 is the no-effect control and ±100 the full control effect; nearly all actives have a fitted effect of over 50% in size). The procedure, abridged:
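In parallel with the ESRE reporter read, cytotoxicity was scored by CellTiter-Glo luminescence (30 min, room temperature) on HeLa ESRE-bla cells dosed for 5 hr.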

A short description of assay [6]: qHTS assay to identify small molecule antagonists of the retinoid-related orphan receptor gamma (ROR-gamma) signaling pathway - cell viability counter screen (AID 1159520). Further: on the % scale 0 is the no-effect control and ±100 the full control effect; nearly all actives have a fitted effect of over 50% in size. An outline of the steps: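 Tet-on ROR gamma CHO cells were given compounds for 2 hr, then doxycycline hyclate at 1 uM final, and incubated 16 hr at 37 C. Viability was measured as ATP content by CellTiter-Glo luminescence.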

In assay [7] the target is Nuclear receptor ROR-gamma (Homo sapiens) (UniProt P51449). Description: qHTS assay to identify small molecule antagonists of the retinoid-related orphan receptor gamma (ROR-gamma) signaling pathway (AID 1159521; further: nearly all actives have a fitted effect of over 50% in size; further: potency means the concentration at half of the fitted maximal effect). The procedure, abridged: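 Readout: ONE-Glo luciferase luminescence, 30 min at room temperature. System: Tet-on RORγ CHO, RORE-LUC. Sequence: compound 2 h, doxycycline 1 uM final, 16 h at 37 C.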

Assay [8] can be described thus: qHTS assay to identify small molecule agonists of the AP-1 signaling pathway - cell viability counter screen (AID 1159525; calls by dose curve; further: nearly all actives have a fitted effect of over 55% in size). The procedure, abridged: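 Same-well cytotoxicity counter screen of the Tox21 10K library in ME-180 cells. The readout is ATP-dependent luminescence after 5 h compound treatment. Data are normalised to DMSO and tetra n-octyl ammonium bromide controls.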

Assay [9] in a line: qHTS assay to identify small molecule agonists of the AP-1 signaling pathway (AID 1159526; calls by dose curve; further: on the % scale 0 is the no-effect control and ±100 the full control effect).
Assay [10] has as its target Retinoic acid receptor RXR-alpha (Homo sapiens) (UniProt P19793). Briefly: qHTS assay to identify small molecule agonists of the RXR signaling pathway (AID 1159527; calls by dose curve; further: on the % scale 0 is the no-effect control and ±100 the full control effect; nearly all actives have a fitted effect of over 35% in size). The procedure, abridged: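 Reporter activation is measured as beta-lactamase activity via FRET substrate cleavage (emission 460/530 nm) in HEK 293T cells expressing an RXR-alpha-driven bla construct, following 16 hr compound exposure at 37 C.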

Assay [11] in a line: qHTS assay to identify small molecule agonists of the RXR signaling pathway - cell viability counter screen (AID 1159529). An outline of the steps: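 Tox21 10K compounds were tested for cytotoxicity against GeneBLAzer RXR-alpha HEK 293T cells grown in 2% charcoal-stripped FBS. Exposure lasted 16 hr at 37 C, 5% CO2; viability read by CellTiter-Glo luminescence.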
Assay [12] in a line: qHTS assay to identify small molecule antagonists of the retinoid acid receptor (RAR) signaling pathway - cell viability counter screen (AID 1159551). Further: on the % scale 0 is the no-effect control and ±100 the full control effect; nearly all actives have a fitted effect of over 35% in size. The procedure, abridged:
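In this counter screen, the RARE-luciferase line C3RL4 was exposed for 6 h at 37 C and 5% CO2 to compounds with retinol at 1 uM final. Cellular ATP, read by luminescence, served as the viability measure.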

Assay [13] can be described thus: qHTS assay to identify small molecule antagonists of the vitamin D receptor (VDR) signaling pathway - cell viability counter screen (AID 743225). The procedure, abridged:
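Cytotoxicity toward the VDR-bla HEK 293T line was scored by ATP-based CellTiter-Glo luminescence, read in the wells already used for the beta-lactamase readout after 16 h compound treatment under 3 nM 1-alpha,25-dihydroxyvitamin D3 stimulation.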

Assay [14] in a line: qHTS assay to identify small molecule antagonists of the retinoic acid receptor (RAR) signaling pathway (AID 1159552). An outline of the steps:
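Overnight-plated C3RL4 reporter cells get compound, then retinol to 1 uM final; plates sit 6 hr at 37 C, 5% CO2. A luciferase reagent is added and light output recorded after 30 min at room temperature.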

Assay [15] can be described thus: qHTS assay to identify small molecule agonists of the retinoic acid receptor (RAR) signaling pathway (AID 1159553). Further: on the % scale 0 is the no-effect control and ±100 the full control effect. The procedure, abridged: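 In this cell-based screen, 1,000 C3RL4 cells per well were cultured overnight, dosed with test chemicals in DMSO for 6 hr, and assessed for RARE luciferase luminescence.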

Sequence of Retinoic acid receptor RXR-alpha (Homo sapiens) (P19793 whole entry, looked up): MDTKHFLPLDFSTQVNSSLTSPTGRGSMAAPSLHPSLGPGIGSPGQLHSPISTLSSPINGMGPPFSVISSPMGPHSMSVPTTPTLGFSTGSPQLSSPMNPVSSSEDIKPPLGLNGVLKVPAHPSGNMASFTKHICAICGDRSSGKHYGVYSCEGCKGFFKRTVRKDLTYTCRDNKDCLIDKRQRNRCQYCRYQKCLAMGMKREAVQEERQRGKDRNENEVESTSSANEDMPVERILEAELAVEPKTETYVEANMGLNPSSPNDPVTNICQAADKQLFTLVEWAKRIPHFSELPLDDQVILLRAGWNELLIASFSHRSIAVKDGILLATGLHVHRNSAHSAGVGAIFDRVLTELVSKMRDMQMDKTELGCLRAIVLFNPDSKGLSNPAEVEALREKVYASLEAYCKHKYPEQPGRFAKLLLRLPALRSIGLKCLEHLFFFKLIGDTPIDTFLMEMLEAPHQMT

In the case of `C#CC(O)CCCCC` (stereo not drawn), the outcome in assay [1], in assay [2], in assay [3], in [4], in [5] and in assay [8] was inactive. Moreover, the result in assay [12] was inactive. In addition, the Potency result in assay [6], in assay [7], in [9], in [10] and in assay [11] was “inactive” each time.

As for `COc1cc(O)cc(O)c1`, the call in assay [1], in [2], in assay [3], in assay [4], in assay [5] and in [8] was inactive. Besides, the outcome in assay [12] was inactive. Also, the Potency entry in assay [6], in [7], in [9], in [10] and in [11] was “inactive” throughout.

Take `CC(O)CN(CCCN(C)C)CCCN(C)C` (stereo not drawn): the outcome in assay [1], in [13], in [2], in assay [3], in assay [4] and in assay [5] was inactive. The outcome in [8] and in assay [12] was inactive. The Potency entry in assay [6], in assay [7], in assay [9], in assay [10] and in assay [11] was “inactive” each time.

For the molecule `CC(=O)OC(C)(C)C`, the molecule was called inactive in [1], in assay [13], in assay [2], in assay [3], in [4] and in [5]. In addition, the molecule was called inactive in [8] and in [12]. The Potency result in assay [6], in [7], in assay [9], in assay [10] and in assay [11] was “inactive” in each case.

`CC(C=O)Cc1ccc(C(C)C)cc1` (stereo not drawn): the result in [1], in [2], in [3], in [4], in [5] and in assay [8] was inactive. Also, the call in assay [12] was inactive. The Potency entry in [6], in [7], in assay [9], in assay [10] and in [11] was “inactive” each time.

For the molecule `COCc1ccc(COC)cc1`, the result in assay [1], in [13], in [2], in assay [3], in assay [4] and in assay [5] was inactive. Moreover, the result in assay [8] and in assay [12] was inactive. For the same molecule, the Potency entry in [6], in [7], in assay [9], in assay [10] and in [11] was “inactive” in each case.

Consider `C=CCOCC(O)CS(=O)(=O)O` (stereo not drawn), for which the molecule was classed as inactive in [1], in [2], in [3], in assay [4], in assay [5] and in [8]. In [12], the molecule was called inactive. In addition, the Potency entry in assay [6], in assay [7], in assay [9], in assay [10] and in [11] was “inactive” each time.

Consider `NS(=O)(=O)c1cc(C2(O)NC(=O)c3ccccc32)ccc1Cl` (stereo not drawn), for which the result in [1], in assay [13], in [2], in assay [3], in assay [4] and in assay [5] was inactive. The result in assay [8] and in [12] was inactive. For the same molecule, the Potency entry in assay [6], in assay [7], in [9], in [10] and in assay [11] was “inactive” throughout.

In the case of `NC(=S)Nc1cccc2ccccc12`, the activity change, negative = cytotoxicity in assay [1] is 6.68% [at 5.95 µM]; in assay [5], 2.64% [at 6.95 µM]; in assay [11], -0.564% [at 6.97 µM]; in assay [12], 3.14% [at 8.39 µM]. The values for the viability change, negative = cytotoxic in assay [13] and in assay [8] were -0.0846% [at 6.95 µM] and -1.31% [at 6.97 µM], respectively. For the same molecule, the activation is -0.909% [at 6.95 µM] in [2], -3.75% [at 6.95 µM] in assay [4], -4.57% [at 6.97 µM] in assay [9] and 6.32% [at 6.98 µM] in [10]. In addition, the activity, negative = cytotoxic in assay [3] is -2.24% [at 6.95 µM]. In assay [6], the activity, negative = cytotoxicity is 13.1% [at 8.39 µM]. In addition, the activity change, negative = inhibition in [7] was 10.3% [at 8.39 µM].

Turning to `C[C@H](O)C(=O)Nc1c(I)c(C(=O)NC(CO)CO)c(I)c(C(=O)NC(CO)CO)c1I`, the outcome in [1], in assay [13], in assay [2], in assay [3], in assay [4] and in assay [5] was inactive. Further, the outcome in assay [8] and in assay [12] was inactive. The Potency result in assay [6], in assay [7], in assay [9], in assay [10] and in assay [11] was “inactive” in each case.

Turning to `OC1OC[C@@H](O)[C@H](O)[C@H]1O` (stereo partly drawn), the molecule was classed as inactive in assay [1], in assay [2], in [3], in [4], in assay [5] and in [8]. Besides, the molecule was classed as inactive in assay [12]. The Potency entry in assay [6], in [7], in assay [9], in assay [10] and in assay [11] was “inactive” in each case.

As for `CCCCCCCCCCCCCCCCCCOCC(O)CO` (stereo not drawn), the molecule was called inactive in assay [1], in assay [13], in assay [2], in [3], in assay [4] and in assay [5]. Further, the molecule was called inactive in assay [8] and in assay [12]. The Potency entry in assay [6], in assay [7], in [9], in assay [10] and in assay [11] was “inactive” throughout.

As for `C=C(C)C(=O)NCCCN(C)C`, the outcome in [1], in assay [2], in assay [3], in [4], in assay [5] and in [8] was inactive. Also, the outcome in [12] was inactive. Also, the Potency entry in [6], in [7], in [9], in [10] and in [11] was “inactive” throughout.

For the molecule `O=C(O)c1ccccc1-c1ccc(C(F)(F)F)cc1`, the result in assay [1], in assay [13], in assay [2], in assay [3], in assay [4] and in [5] was inactive. Besides, the molecule was classed as inactive in assay [8] and in assay [12]. The Potency entry in assay [6], in [7], in assay [9], in [10] and in [11] was “inactive” throughout.

As for `C1COCCO1`, the molecule was called inactive in assay [1], in assay [13], in assay [2], in assay [3], in [4] and in [5]. Also, the molecule was classed as inactive in assay [8] and in [12]. The Potency result in assay [6], in assay [7], in assay [9], in assay [10] and in assay [11] was “inactive” throughout.

As for `NC(=O)Nc1nc2ccccc2[nH]1`, the molecule was classed as inactive in assay [1], in assay [13], in assay [2], in [3], in [4] and in assay [5]. Besides, in assay [8], the outcome was inactive. The Potency entry in [6], in assay [7], in [9], in assay [10], in [11] and in assay [14] was “inactive” each time. For the same molecule, in assay [15], the Potency entry was “inactive”.

For the molecule `Nc1ccn(C2CO[C@H](CO)O2)c(=O)n1` (stereo partly drawn), the molecule was classed as inactive in assay [1], in assay [13], in assay [2], in assay [3], in assay [4] and in [5]. For the same molecule, the result in assay [8] and in assay [12] was inactive. Further, the Potency result in assay [6], in assay [7], in assay [9], in assay [10] and in assay [11] was “inactive” in each case.

For the molecule `CCCC(=O)O[C@]1(C(=O)CCl)[C@@H](C)C[C@H]2[C@@H]3CCC4=CC(=O)C=C[C@]4(C)[C@@]3(F)C(=O)C[C@@]21C`, the molecule was called inactive in assay [1], in [2], in assay [3], in [4], in [5] and in assay [8]. Besides, the outcome in assay [12] was inactive. In addition, the Potency result in assay [6], in assay [9], in [10] and in assay [11] was “inactive” each time. Further, the Potency in [7] was 10.6 µM (active).
